The panel holds about 79,000 compounds, 15% with a hit somewhere; the sample as a whole holds those more often. Active and inactive are the calls of the source. Cut-off read from the data, not from the text of the source: active = growth inhibition above about 70%; inactive = the rest.
Key:
[1] = NCI Yeast Anticancer Drug Screen. Data for the rad52 strain (AID 147);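 note: 0% = growth of vehicle-treated control cultures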; conditions: S. cerevisiae rad52 mutant growth inhibition, hits give high values
Procedure, shortened: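 Genetically altered yeast (DNA damage repair defect) treated with compound; inhibition calculated relative to vehicle.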

[2] = NCI Yeast Anticancer Drug Screen. Data for the wt1 strain (AID 149);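 note: 0% = growth of vehicle-treated wt1 cultures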; conditions: S. cerevisiae wt1 strain (SPY 50644) growth inhibition, hits give high values
Procedure, shortened: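 Vehicle-normalised growth inhibition; strain wt1; compound exposure.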

[3] = NCI Yeast Anticancer Drug Screen. Data for the rad50EPP+ strain (AID 151);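 note: 0% = growth of vehicle-treated control cultures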; conditions: S. cerevisiae rad50 mutant strain, hits give high values
Procedure, shortened: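 Strain rad50EPP+; compound exposure; % growth inhibition vs vehicle.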

[4] = NCI Yeast Anticancer Drug Screen. Data for the mgt1 strain (AID 153); conditions: S. cerevisiae mgt1 mutant growth inhibition, hits give high values
Procedure, shortened: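 Read-out: yeast growth inhibition vs vehicle control. Strain mgt1, drawn from a panel altered in DNA damage repair or cell cycle control.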

[5] = NCI Yeast Anticancer Drug Screen. Data for the rad50 strain (AID 155);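 note: 0% = growth of vehicle-only cultures of the same strain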; conditions: S. cerevisiae rad50 strain growth inhibition, hits give high values
Procedure, shortened: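 A DNA repair-deficient yeast mutant serves as the test organism; compound-induced growth inhibition is calculated against vehicle-treated cells.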

[6] = NCI Yeast Anticancer Drug Screen. Data for the mec2-1 strain (AID 157); conditions: S. cerevisiae mec2-1 strain, hits give high values
Procedure, shortened: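 Cells of the genetically defined mec2-1 yeast strain are incubated with test compound. Inhibition of growth is calculated against vehicle-treated controls.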

[7] = NCI Yeast Anticancer Drug Screen. Data for the rad14 strain (AID 159);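 note: 0% = growth of vehicle-treated control cultures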; conditions: S. cerevisiae rad14 strain growth inhibition, hits give high values
Procedure, shortened: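 Vehicle-treated cultures served as the baseline for growth inhibition of a DNA repair-mutant yeast strain exposed to each compound.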

[8] = NCI Yeast Anticancer Drug Screen. Data for the sgs1 mgt1 strain (AID 161);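 note: 0% = growth of cultures given vehicle only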; conditions: S. cerevisiae sgs1 mgt1 strain, hits give high values
Procedure, shortened: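 Genetically altered yeast, compound exposure, growth inhibition relative to vehicle.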

[9] = NCI Yeast Anticancer Drug Screen. Data for the CLN2oe strain (AID 163);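 note: 0% = growth of vehicle-only control cultures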; conditions: S. cerevisiae CLN2oe strain, hits give high values
Procedure, shortened: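 Strain altered in cell-cycle control, incubated with compound; growth compared to solvent-treated controls.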

[10] = NCI Yeast Anticancer Drug Screen. Data for the cln2 rad14 strain (AID 165);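 note: 0% = growth equal to vehicle treated cultures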; conditions: S. cerevisiae cln2 rad14 strain, hits give high values
Procedure, shortened: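 The screen exposed genetically defined yeast (cln2 rad14) to test compounds and scored growth inhibition relative to vehicle-treated controls.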

[11] = NCI Yeast Anticancer Drug Screen. Data for the bub3 strain (AID 167); conditions: S. cerevisiae bub3 mutant strain, hits give high values
Procedure, shortened: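 Inhibition values come from growth of compound-treated mutant yeast normalised to vehicle-treated controls.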

[12] = NCI Yeast Anticancer Drug Screen. Data for the wt2 strain (AID 169);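 note: 0% = growth of vehicle-treated yeast cultures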; conditions: S. cerevisiae wt2 strain growth inhibition, hits give high values
Procedure, shortened: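 Steps: yeast strain treated with compound; growth recorded; inhibition calculated relative to cultures given vehicle alone.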

[13] = NCI Yeast Anticancer Drug Screen. Data for the mlh1 strain (AID 171);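 note: 0% = growth of vehicle-treated control cultures of the same strain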; conditions: S. cerevisiae mlh1 strain growth inhibition, hits give high values
Procedure, shortened: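 Yeast screen: mutant strain plus compound, growth scored against vehicle control wells.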

[14] = NCI Yeast Anticancer Drug Screen. Data for the mlh1 rad18 strain (AID 175); conditions: S. cerevisiae mlh1 rad18 strain growth inhibition, hits give high values
Procedure, shortened: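 Compound-treated yeast growth, normalised to vehicle controls. Strain bears defined DNA repair mutations.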

[15] = NCI Yeast Anticancer Drug Screen. Data for the rad18 strain (AID 177); conditions: S. cerevisiae rad18 mutant growth inhibition, hits give high values
Procedure, shortened: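 Inhibition values reflect reduced yeast growth compared with vehicle-treated controls, using a strain engineered with a DNA damage repair defect.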

[16] = NCI Yeast Anticancer Drug Screen. Data for the sgs1 strain (AID 173);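 note: 0% = growth of vehicle-only control cultures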; conditions: S. cerevisiae sgs1 mutant, hits give high values
Procedure, shortened: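 Inhibition of yeast growth served as the measure. The mutant strain was treated with each compound, and growth was normalised to cultures receiving vehicle alone.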

[17] = at 5.0 µM (retest, dose inferred, filed as 0.5)
[18] = at 50.0 µM (retest, dose inferred, filed as 5.0)

Measured: growth inhibition

ClCCn1c(CCl)nc2ccc(Cl)cc21
active: [1]; at 100.0 µM 98% | [2]; at 100.0 µM 97% | [3]; at 100.0 µM 91% | [4]; at 33.0 µM 71% | [4]; at 100.0 µM 98% | [5]; at 50.0 µM 72.7% | [5]; at 100.0 µM 97% | [6]; at 33.0 µM 76% | [6]; [18] 75% | [6]; at 50.0 µM 84% | [6]; at 100.0 µM 95% | [7]; at 33.0 µM 70% | [7]; at 100.0 µM 99% | [8]; [18] 73% | [8]; at 50.0 µM 83.6% | [9]; at 100.0 µM 97% | [11]; at 50.0 µM 81.5% | [11]; at 100.0 µM 96% | [12]; at 33.0 µM 77% | [12]; at 100.0 µM 98% | [13]; at 100.0 µM 98% | [14]; [18] 75% | [14]; at 50.0 µM 79% | [15]; at 33.0 µM 78% | [15]; at 100.0 µM 98%
inactive: [1]; at 1.2 µM -34% | [1]; at 3.7 µM -41% | [1]; at 11.0 µM -8% | [1]; at 33.0 µM 69% | [2]; at 1.2 µM -52% | [2]; at 3.7 µM -61% | [2]; at 11.0 µM -53% | [2]; at 33.0 µM 52% | [3]; at 1.2 µM -12% | [3]; at 3.7 µM 6% | [3]; at 11.0 µM 9% | [3]; at 33.0 µM 48% | [4]; at 1.2 µM -29% | [4]; at 3.7 µM -32% | [4]; at 11.0 µM -16% | [5]; at 1.2 µM -20% | [5]; at 3.7 µM -11% | [5]; [17] 19% | [5]; at 11.0 µM -3% | [5]; at 33.0 µM 63% | [5]; [18] 54% | [6]; at 1.2 µM -27% | [6]; at 3.7 µM -49% | [6]; [17] 18% | [6]; at 11.0 µM -10% | [7]; at 1.2 µM -8% | [7]; at 3.7 µM 0% | [7]; at 11.0 µM 10% | [8]; [17] 18% | [9]; at 1.2 µM 4% | [9]; at 3.7 µM 8% | [9]; at 11.0 µM 34% | [9]; at 33.0 µM 58% | [10]; [17] 7% | [10]; [18] 7% | [10]; at 50.0 µM 41.2% | [11]; at 1.2 µM -20% | [11]; at 3.7 µM -25% | [11]; [17] 13% | [11]; at 11.0 µM -15% | [11]; at 33.0 µM 60% | [11]; [18] 46% | [12]; at 1.2 µM -10% | [12]; at 3.7 µM -13% | [12]; at 11.0 µM 8% | [13]; at 1.2 µM -30% | [13]; at 3.7 µM -31% | [13]; at 11.0 µM -18% | [13]; at 33.0 µM 67% | [14]; [17] 26% | [15]; at 1.2 µM -29% | [15]; at 3.7 µM -14% | [15]; at 11.0 µM 30%

Cn1c2nc3ccccc3c-2nc2ccccc21
inactive: [1]; at 1.2 µM 25% | [2]; at 1.2 µM 6% | [2]; at 3.7 µM 29% | [3]; at 1.2 µM 52% | [4]; at 1.2 µM 4% | [4]; at 3.7 µM 29% | [5]; at 1.2 µM 27% | [6]; at 1.2 µM 10% | [6]; at 3.7 µM 41% | [6]; [17] 33% | [7]; at 1.2 µM 8% | [7]; at 3.7 µM 31% | [8]; [17] 39% | [9]; at 1.2 µM 19% | [9]; at 3.7 µM 46% | [10]; [17] 32% | [11]; at 1.2 µM -5% | [11]; at 3.7 µM 22% | [11]; [17] 16% | [12]; at 1.2 µM 7% | [12]; at 3.7 µM 33% | [13]; at 1.2 µM 9% | [13]; at 3.7 µM 46% | [16]; at 1.2 µM 8% | [16]; at 3.7 µM 42% | [14]; [17] 45% | [15]; at 1.2 µM 8% | [15]; at 3.7 µM 42%
active: [1]; at 3.7 µM 88% | [1]; at 11.0 µM 97% | [1]; at 33.0 µM 98% | [1]; at 100.0 µM 98% | [2]; at 11.0 µM 79% | [2]; at 33.0 µM 96% | [2]; at 100.0 µM 97% | [3]; at 3.7 µM 93% | [3]; at 11.0 µM 98% | [3]; at 33.0 µM 98% | [3]; at 100.0 µM 98% | [4]; at 11.0 µM 80% | [4]; at 33.0 µM 97% | [4]; at 100.0 µM 97% | [5]; at 3.7 µM 81% | [5]; [17] 75% | [5]; at 11.0 µM 95% | [5]; at 33.0 µM 97% | [5]; [18] 97% | [5]; at 50.0 µM 98.6% | [5]; at 100.0 µM 96% | [6]; at 11.0 µM 87% | [6]; at 33.0 µM 97% | [6]; [18] 98% | [6]; at 50.0 µM 96% | [6]; at 100.0 µM 98% | [7]; at 11.0 µM 82% | [7]; at 33.0 µM 97% | [7]; at 100.0 µM 98% | [8]; [18] 95% | [8]; at 50.0 µM 97.9% | [9]; at 11.0 µM 91% | [9]; at 33.0 µM 97% | [9]; at 100.0 µM 97% | [10]; [18] 96% | [10]; at 50.0 µM 96.2% | [11]; at 11.0 µM 88% | [11]; at 33.0 µM 96% | [11]; [18] 97% | [11]; at 50.0 µM 98.2% | [11]; at 100.0 µM 94% | [12]; at 11.0 µM 83% | [12]; at 33.0 µM 96% | [12]; at 100.0 µM 96% | [13]; at 11.0 µM 91% | [13]; at 33.0 µM 97% | [13]; at 100.0 µM 97% | [16]; at 11.0 µM 88% | [16]; at 33.0 µM 97% | [16]; at 100.0 µM 97% | [14]; [18] 98% | [14]; at 50.0 µM 98.1% | [15]; at 11.0 µM 90% | [15]; at 33.0 µM 97% | [15]; at 100.0 µM 93%

Source: PubChem BioAssay (NCI)
